Measurements published in PubChem BioAssay (NCI).
The panel holds about 83,000 compounds, 20% with a hit somewhere; the sample as a whole holds those more often.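 Assay: single dose, 48 h. Readout: percent growth (0 = no net growth; negative = cell death). Active: <10.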 The source made the active and inactive calls.

These molecules were tested on MDA-MB-468 breast (assay: NCI-60 one-dose screen, 48 h (100 = growth as untreated, 0 = no growth, -100 = all killed)). Conditions: 10 µM unless noted.
For `O=C1Nc2ccc(Br)cc2C12CC(c1ccccc1)=NN2` (stereo not given), the growth was 48.6% (inactive). `Cc1ccc(C(=O)C2C(=O)C3CCC2C3)cc1` (stereo not given) was tested, and the growth was 100% (inactive). With `N#CC1=C(N)Oc2c(ccc3ccccc23)C1c1ccccc1Cl` (stereo not given) the growth was 8.77% (active). In the case of `CCCCCCn1c(=N)n(CC(O)COc2cccc(C)c2)c2ccccc21` (stereo not given), the growth is reported as -68.7% (active). With `CC1(c2ccccc2)CO1` (stereo not given) the growth was 110% (inactive). In the case of `COc1ccc(NC(=S)/N=c2\oc3c(OC)cccc3cc2-c2cc3ccccc3[nH]2)cc1`, the growth is reported as 82.1% (inactive). For `Cn1c2c(c(=O)[nH]c1=O)NC1=C(C(=O)c3ccccc31)C1(C=C(O)c3ccccc31)N2` (stereo not given), the growth was 100% (inactive). In the case of `O=C(NCc1cccnc1)c1cc(-c2csc3c(=O)cc(N4CCOCC4)oc23)cc2c1OCCO2`, the growth is reported as 10.7% (inactive). In the case of `ClC1=C(Br)C(Br)(Br)C(=C(Br)Br)C1(Br)Br`, the growth is reported as 74.4% (inactive). For `COc1cc(C)cc2oc3oc(=O)c(-c4nc5ccccc5s4)cc3c(=O)c12`, the growth was 104% (inactive). With `CSc1nc(NCCN2CCOCC2)c(C#N)c(-c2cccc([N+](=O)[O-])c2)n1` the growth was 113% (inactive). With `COC(=O)[C@]1(C(C)C)N[C@H](c2cn(-c3ccccc3)nc2-c2ccccc2)[C@@H]2C(=O)N(c3ccc(Cl)cc3)C(=O)[C@@H]21` the growth was 119% (inactive). In the case of `N#Cc1nc(-c2ccccc2)oc1S(=O)(=O)NCC(c1ccc(Cl)cc1)N1CCCCC1` (stereo not given), the growth is reported as 41.4% (inactive). For `CCOC(=O)c1ccc2c(c1)nc(-c1ccccc1)n2C1CCCCC1`, the growth was 118% (inactive). `COc1ncc(-c2ccc3ncnc(Nc4cccc(Cl)c4)c3c2)cc1NS(=O)(=O)C1CC1` was tested, and the growth was -43.9% (active).
